Where “and” joins values, the source holds several entries; their conditions need not be identical. Identical values can stand only once. Results filed as inconclusive are left out. Where a call stands in place of a potency, no number is given. Unmarked numbers belong to inactive results. Calls of active or inactive are those of the source. Unless noted, calls come from the whole dose curve; as a rule, active = well fitted curve in the direction sought with a large enough effect; inconclusive = small, poorly fitted or top-dose-only effect, or another doubt; inactive = no such curve, though single readings can be large; an effect the other way counts as inactive or inconclusive.
Legend:
[1] = molecular target: Cytochrome P450 3A4 (Homo sapiens) (UniProt P08684); test: Cytochrome P450 family 3 subfamily A member 4 (CYP3A4) small molecule antagonists: luciferase qHTS assay (AID 1645841; active = well fitted curve in the direction sought with a large enough effect in the repeat runs; an effect the other way counts as inactive or inconclusive; note: nearly all actives have a fitted effect of over 45% in size)
Outline: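 Luminescent CYP3A4 activity readout: compounds plus enzyme-substrate mix 10 min at room temperature, reaction started with NADPH regenerating system for 1 h, stopped with detection reagent, read after 20 min. Ketoconazole served as control.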

[2] = molecular target: Rap guanine nucleotide exchange factor 3 (Homo sapiens) (UniProt O95398); test: Confirmatory qHTS for antagonist of cAMP-regulated guanine nucleotide exchange factor 3 (EPAC1) (AID 1645880); note: nearly all actives have a fitted effect of over 55% in size; note: potency is the fitted concentration of half-maximal effect
Outline: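 Released BODIPY-GDP fluoresces less than Rap1-bound BODIPY-GDP; the signal is followed at 480/540 nm at 5-min intervals over 30 min, after 5 min at room temperature. Reactions contain 100 nM EPAC1, 250 nM RAP1B-BODIPY-GDP and 50 uM GDP; results are normalized to ATA and DMSO.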

[3] = molecular target: Rap guanine nucleotide exchange factor 3 (Homo sapiens) (UniProt O95398); test: Confirmatory qHTS for agonist of cAMP-regulated guanine nucleotide exchange factor 3 (EPAC1) (AID 1645881);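 note: EPAC1 catalysed release of BODIPY-GDP from Rap1B seen as fluorescence loss; nearly all actives have a fitted effect of over 75% in size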
[4] = molecular target: Rap guanine nucleotide exchange factor 4 (Homo sapiens) (UniProt Q8WZA2); test: Confirmatory qHTS for agonist of cAMP-regulated guanine nucleotide exchange factor 4 (EPAC2) (AID 1645884);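 note: nucleotide exchange releases bodipy-GDP from Rap1 and this lowers its fluorescence; nearly all actives have a fitted effect of over 65% in size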
[5] = molecular target: Rap guanine nucleotide exchange factor 4 (Homo sapiens) (UniProt Q8WZA2); test: Confirmatory qHTS for antagonist of cAMP-regulated guanine nucleotide exchange factor 4 (EPAC2) (AID 1645885); note: nearly all actives have a fitted effect of over 25% in size; note: potency is the fitted concentration of half-maximal effect
[6] = molecular target: Rap guanine nucleotide exchange factor 3 (Homo sapiens) (UniProt O95398); test: Counterscreen qHTS for antagonist of cAMP-regulated guanine nucleotide exchange factor 3 (EPAC1) (AID 1645888)
Outline: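 Rap1B-BODIPY-GDP 250 nM + GDP 50 uM; cpds 7-pt, final 9.74 nM–152 uM (activator mode) or from 7.32 nM upwards (inhibitor mode); RT; FI 480/540 nm at 5 and 30 min, then ± cAMP, reread.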

Papain (Carica papaya) = Papain (Carica papaya) (UniProt P00784); test: Primary qHTS assay for inhibitors of the protease papain (AID 1645873);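 note: papain turnover of Z-FR-AMC read as the AMC fluorescence gain over 10 min; series mostly up to about 50 µM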
[7] = Primary qHTS for small molecule stabilizers of the endoplasmic reticulum resident proteome: Secreted ER Calcium Modulated Protein (SERCaMP) assay (AID 1508630)
Outline: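 The SH-SY5Y reporter protocol was run at 3 concentrations up to 38.3 uM (primary) or 11 concentrations (follow-up): 16 h compound, 100 nM thapsigargin for 4 h, then extracellular luciferase luminescence.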

[8] = molecular target: Cytochrome P450 2D6 (Homo sapiens) (UniProt P10635); test: Cytochrome P450 family 2 subfamily D member 6 (CYP2D6) small molecule antagonists: luciferase biochemical (cell-free) qHTS assay (AID 1645840; active = well fitted curve in the direction sought with a large enough effect in the repeat runs; an effect the other way counts as inactive or inconclusive; note: nearly all actives have a fitted effect of over 55% in size; note: potency is the fitted concentration of half-maximal effect; for activity change, negative = inhibition: series mostly up to about 57 µM)
Outline: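 P450-Glo CYP2D6 system: proluciferin substrate converted by enzyme to luciferin, read by luminescence proportional to activity. Enzyme-substrate mix with compound 10 min at room temperature, then NADPH regeneration 1 h before detection reagent.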

[9] = molecular target: Cytochrome P450 2C9 (Homo sapiens) (UniProt P11712); test: Cytochrome P450 family 2 subfamily C member 9 (CYP2C9) small molecule antagonists: luciferase biochemical (cell-free) qHTS assay (AID 1645842; active = well fitted curve in the direction sought with a large enough effect in the repeat runs; an effect the other way counts as inactive or inconclusive; note: nearly all actives have a fitted effect of over 55% in size; note: potency is the fitted concentration of half-maximal effect; for activity change, negative = inhibition: series mostly up to about 57 µM)
Outline: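 P450-Glo CYP2C9 system: proluciferin substrate with enzyme in mix containing 0.4% BSA, 10 min at room temperature, then NADPH regeneration solution added and incubated 1 h at 37C. Detection reagent stopped reaction; luminescence read after 20 min as RLU.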

[10] = Primary qHTS for inhibitors of nuclear receptor binding SET domain protein 2 (NSD2) in an isogenic RCH-ACV NSD2 p.E1099K mutant (9B) (AID 1645876); note: nearly all actives have a fitted effect of over 70% in size; note: potency is the fitted concentration of half-maximal effect
[11] = Primary qHTS for inhibitors of nuclear receptor binding SET domain protein 2 (NSD2) in an RCH-ACV wild type WT cells (2C) (AID 1645877); note: nearly all actives have a fitted effect of over 70% in size; note: potency is the fitted concentration of half-maximal effect
[12] = NCATS anti-infectives library activity on HEK293 viability as a counter-qHTS vs the C. elegans viability qHTS (AID 1745854)
Outline: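 CellTiter-Glo luminescence, read on a CCD imager, scored viability of HEK293 cells after 24 hr compound exposure at 37C. Library tested in several concentrations, 1:5 steps, up to 41.7 uM; digitonin served as control.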

Chain of Cytochrome P450 2C9 (Homo sapiens) (P11712 whole entry, looked up): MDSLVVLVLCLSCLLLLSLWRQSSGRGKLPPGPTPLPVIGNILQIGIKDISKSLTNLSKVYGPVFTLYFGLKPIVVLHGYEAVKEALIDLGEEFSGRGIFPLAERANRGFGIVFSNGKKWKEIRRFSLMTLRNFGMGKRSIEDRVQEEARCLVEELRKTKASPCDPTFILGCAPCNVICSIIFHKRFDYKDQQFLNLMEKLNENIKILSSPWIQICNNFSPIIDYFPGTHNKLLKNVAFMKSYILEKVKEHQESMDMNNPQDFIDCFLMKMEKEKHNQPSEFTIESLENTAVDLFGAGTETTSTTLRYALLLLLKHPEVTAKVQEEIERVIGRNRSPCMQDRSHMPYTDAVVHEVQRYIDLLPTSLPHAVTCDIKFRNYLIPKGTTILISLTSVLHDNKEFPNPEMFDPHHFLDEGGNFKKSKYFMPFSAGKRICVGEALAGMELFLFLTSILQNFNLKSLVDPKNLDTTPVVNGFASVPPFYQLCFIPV
Chain of Cytochrome P450 2D6 (Homo sapiens) (P10635 whole entry, looked up): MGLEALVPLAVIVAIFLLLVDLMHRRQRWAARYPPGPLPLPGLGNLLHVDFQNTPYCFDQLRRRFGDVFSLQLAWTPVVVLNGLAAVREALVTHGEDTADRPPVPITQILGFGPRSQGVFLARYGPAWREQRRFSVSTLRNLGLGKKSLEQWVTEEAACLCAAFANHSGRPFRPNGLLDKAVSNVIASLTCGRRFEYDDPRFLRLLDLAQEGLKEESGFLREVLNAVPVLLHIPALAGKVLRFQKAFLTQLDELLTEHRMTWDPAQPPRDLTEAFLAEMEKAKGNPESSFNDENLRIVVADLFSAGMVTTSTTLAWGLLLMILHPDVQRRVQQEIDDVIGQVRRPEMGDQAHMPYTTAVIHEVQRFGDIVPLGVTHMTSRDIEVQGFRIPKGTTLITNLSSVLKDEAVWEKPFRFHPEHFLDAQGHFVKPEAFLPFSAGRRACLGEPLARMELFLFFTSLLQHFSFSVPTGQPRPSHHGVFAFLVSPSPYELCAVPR
Chain of Rap guanine nucleotide exchange factor 3 (Homo sapiens) (O95398 whole entry, looked up): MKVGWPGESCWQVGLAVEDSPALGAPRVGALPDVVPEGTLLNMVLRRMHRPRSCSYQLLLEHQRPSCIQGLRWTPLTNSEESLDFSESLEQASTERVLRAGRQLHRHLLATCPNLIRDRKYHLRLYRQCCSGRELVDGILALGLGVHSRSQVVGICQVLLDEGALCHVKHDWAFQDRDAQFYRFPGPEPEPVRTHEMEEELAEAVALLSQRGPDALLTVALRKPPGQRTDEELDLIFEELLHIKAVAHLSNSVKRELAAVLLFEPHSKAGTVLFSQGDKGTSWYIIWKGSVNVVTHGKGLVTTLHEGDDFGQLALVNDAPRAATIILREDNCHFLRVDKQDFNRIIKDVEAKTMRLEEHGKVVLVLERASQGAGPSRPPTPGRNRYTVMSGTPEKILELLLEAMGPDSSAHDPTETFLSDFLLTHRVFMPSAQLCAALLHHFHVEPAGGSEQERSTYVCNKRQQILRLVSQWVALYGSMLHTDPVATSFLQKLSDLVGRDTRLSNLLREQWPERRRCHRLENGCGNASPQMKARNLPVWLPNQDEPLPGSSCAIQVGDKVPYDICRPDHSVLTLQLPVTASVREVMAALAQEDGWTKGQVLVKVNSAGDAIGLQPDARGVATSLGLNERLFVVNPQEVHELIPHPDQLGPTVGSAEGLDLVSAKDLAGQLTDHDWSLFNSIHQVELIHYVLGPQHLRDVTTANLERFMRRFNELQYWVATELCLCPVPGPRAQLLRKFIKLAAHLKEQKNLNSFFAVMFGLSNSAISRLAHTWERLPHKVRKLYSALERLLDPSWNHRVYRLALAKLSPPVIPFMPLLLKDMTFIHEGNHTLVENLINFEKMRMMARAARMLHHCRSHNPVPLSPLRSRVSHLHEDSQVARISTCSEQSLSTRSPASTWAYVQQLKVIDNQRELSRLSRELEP
Chain of Rap guanine nucleotide exchange factor 4 (Homo sapiens) (Q8WZA2 whole entry, looked up): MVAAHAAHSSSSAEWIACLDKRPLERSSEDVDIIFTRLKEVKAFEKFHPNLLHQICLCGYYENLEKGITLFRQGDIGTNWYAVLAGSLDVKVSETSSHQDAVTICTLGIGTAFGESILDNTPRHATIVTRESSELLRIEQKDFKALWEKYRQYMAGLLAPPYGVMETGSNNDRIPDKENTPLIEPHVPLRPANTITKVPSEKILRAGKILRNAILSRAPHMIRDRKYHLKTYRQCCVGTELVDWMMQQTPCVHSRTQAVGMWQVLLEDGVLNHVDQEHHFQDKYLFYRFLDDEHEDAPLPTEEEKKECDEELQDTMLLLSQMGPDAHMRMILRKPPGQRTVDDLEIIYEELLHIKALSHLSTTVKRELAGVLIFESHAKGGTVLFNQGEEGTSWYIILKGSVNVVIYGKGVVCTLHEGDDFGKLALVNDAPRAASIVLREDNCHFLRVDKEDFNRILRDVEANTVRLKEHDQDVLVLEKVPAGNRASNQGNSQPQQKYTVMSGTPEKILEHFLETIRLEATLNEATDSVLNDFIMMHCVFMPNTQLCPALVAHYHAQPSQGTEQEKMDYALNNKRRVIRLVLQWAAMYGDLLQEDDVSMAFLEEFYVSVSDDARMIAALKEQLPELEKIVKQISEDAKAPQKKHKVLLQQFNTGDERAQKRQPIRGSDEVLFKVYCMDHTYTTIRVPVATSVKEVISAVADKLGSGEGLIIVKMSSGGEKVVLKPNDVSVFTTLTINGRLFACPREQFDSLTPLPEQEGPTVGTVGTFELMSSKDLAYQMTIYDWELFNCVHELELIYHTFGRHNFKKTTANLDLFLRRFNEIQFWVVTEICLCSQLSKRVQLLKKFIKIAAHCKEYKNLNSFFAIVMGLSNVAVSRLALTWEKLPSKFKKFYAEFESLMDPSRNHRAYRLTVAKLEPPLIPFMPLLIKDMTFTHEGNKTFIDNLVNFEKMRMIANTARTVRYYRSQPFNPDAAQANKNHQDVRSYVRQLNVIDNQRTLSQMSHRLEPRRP
Chain of Papain (Carica papaya) (P00784 whole entry, looked up): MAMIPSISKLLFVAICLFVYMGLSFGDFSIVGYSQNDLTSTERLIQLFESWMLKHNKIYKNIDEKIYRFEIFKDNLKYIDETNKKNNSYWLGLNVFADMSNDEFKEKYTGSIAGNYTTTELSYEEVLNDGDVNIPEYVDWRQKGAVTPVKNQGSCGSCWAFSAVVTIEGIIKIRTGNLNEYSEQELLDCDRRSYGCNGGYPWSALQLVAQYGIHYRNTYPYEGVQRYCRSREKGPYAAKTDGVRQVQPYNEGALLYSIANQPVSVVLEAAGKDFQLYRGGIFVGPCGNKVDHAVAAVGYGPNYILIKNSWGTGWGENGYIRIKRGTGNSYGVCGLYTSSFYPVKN
Chain of Cytochrome P450 3A4 (Homo sapiens) (P08684 whole entry, looked up): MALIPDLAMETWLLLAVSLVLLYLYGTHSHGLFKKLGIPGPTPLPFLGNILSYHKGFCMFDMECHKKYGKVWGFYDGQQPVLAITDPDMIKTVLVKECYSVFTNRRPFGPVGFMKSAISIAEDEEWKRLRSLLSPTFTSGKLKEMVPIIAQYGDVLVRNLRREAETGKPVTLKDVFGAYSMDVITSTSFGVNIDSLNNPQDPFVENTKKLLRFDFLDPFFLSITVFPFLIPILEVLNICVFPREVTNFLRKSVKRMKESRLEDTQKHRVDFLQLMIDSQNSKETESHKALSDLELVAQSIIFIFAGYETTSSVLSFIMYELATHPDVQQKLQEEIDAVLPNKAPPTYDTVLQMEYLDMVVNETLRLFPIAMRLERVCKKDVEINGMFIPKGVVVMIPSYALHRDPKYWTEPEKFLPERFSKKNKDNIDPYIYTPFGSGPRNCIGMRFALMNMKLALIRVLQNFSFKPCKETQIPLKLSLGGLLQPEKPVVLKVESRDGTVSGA

With `C=C1c2cccc(O)c2C(O)=C2C(=O)[C@]3(O)C(O)=C(C(N)=O)C(=O)[C@@H](N(C)C)[C@@H]3[C@@H](O)[C@H]12` the Potency [1] was “inactive”, the Potency [2] was 47.8 µM (active) and the outcome [3] was “inactive”. For the same molecule, the outcome [4] was “inactive”, the Potency [5] was “inactive” and the outcome [6] was “inactive”.

With `CC(C)(C)NC[C@H](O)COc1nsnc1N1CCOCC1` the outcome (Papain (Carica papaya)) was “inactive”.

For `CCCCCCCCNC(C)C(O)c1ccc(SC(C)C)cc1` (stereo unspecified), the Potency [7] was “inactive”, the Potency [8] was 1.38 µM (active) and 8.49 µM (active) and the Potency [9] was “inactive”. The Potency [10] was 10.6 µM (active) and the Potency [11] was 7.5 µM (active).

For `NC(=O)n1c(O)c(C(=O)c2cccs2)c2cc(Cl)ccc21`, the Potency [7] was “inactive”, the Potency [10] was “inactive” and the Potency [11] was “inactive”.

In the case of `NS(=O)(=O)c1ccc(Cl)c(S(N)(=O)=O)c1`, the Potency [7] is reported as “inactive”, the Potency [8] is reported as “inactive” and the Potency [10] is reported as “inactive”. For the same molecule, the Potency [11] was “inactive”.

With `NC(N)=NCc1cccc(I)c1` the Potency [7] was “inactive” and the outcome (Papain (Carica papaya)) was “inactive”.

In the case of `Nc1nc(Cl)nc2c1ncn2[C@@H]1O[C@H](CO)[C@@H](O)[C@@H]1F`, the Potency [7] is reported as “inactive”, the Potency [8] is reported as “inactive” and the Potency [9] is reported as “inactive”. The Potency [10] was 10.6 nM (active) and 52.5 nM (active) and the Potency [11] was 8.4 nM (active) and 37.2 nM (active).

With `c1ccc(CC2=NCCN2)cc1` the Potency [7] was “inactive”, the Potency [9] was “inactive” and the Potency [10] was 8.41 µM (active). The Potency [11] was 5.31 µM (active).

With `CCN(CC)CCNc1ccc(CO)c2sc3ccccc3c(=O)c12` the Potency [7] was “inactive”, the Potency [8] was 4.36 µM (active) and the Potency [9] was “inactive”. The Potency [10] was 2.66 µM (active), the Potency [11] was 1.33 µM (active) and the outcome [12] was “inactive”.

For `Cc1ccc(-c2ncc(Cl)cc2-c2ccc(S(C)(=O)=O)cc2)cn1`, the Potency [7] was “inactive”, the Potency [9] was “inactive” and the Potency [10] was “inactive”. For the same molecule, the Potency [11] was “inactive”.

In the case of `COc1ccc(C(=O)c2ccccc2)c(O)c1`, the Potency [7] is reported as “inactive”, the Potency [8] is reported as “inactive” and the Potency [2] is reported as “inactive”. The outcome [3] was “inactive”, the outcome [4] was “inactive” and the Potency [5] was 31.2 µM (active).

In the case of `CC(C)=CCOc1ccc(/C=C/C(=O)c2ccc(OCC=C(C)C)cc2OCC(=O)O)cc1`, the Potency [7] is reported as “inactive”, the Potency [9] is reported as 15.5 µM (active) and the Potency [2] is reported as 49.8 µM (active). For the same molecule, the outcome [3] was “inactive”, the outcome [4] was “inactive” and the Potency [5] was 39.3 µM (active).

For `CN(C)CCN1C(=O)c2ccccc2N(C)c2ccccc21`, the Potency [7] was “inactive” and the Potency [10] was “inactive”.

For `Cc1c(-c2ccccc2)oc2c(C(=O)OCCN3CCCCC3)cccc2c1=O`, the Potency [7] was “inactive”, the Potency [8] was 3.89 µM (active) and the Potency [9] was “inactive”. The Potency [10] was “inactive” and the Potency [11] was “inactive”.

With `C#C[C@]1(O)CC[C@H]2[C@@H]3CCc4cc(OC)ccc4[C@H]3CC[C@@]21C` the Potency [7] was “inactive”, the Potency [8] was “inactive” and the Potency [9] was 6.92 µM (active) and 4.25 µM (active). The Potency [10] was “inactive” and the Potency [11] was “inactive”.

For `CC(C)CCCC(C)N` (stereo unspecified), the Potency [7] was “inactive”, the Potency [8] was “inactive” and the Potency [9] was “inactive”. The Potency [10] was “inactive” and the Potency [11] was “inactive”.

For `CC1(COc2ccc(CC3SC(=O)NC3=O)cc2)CCCCC1` (stereo unspecified), the Potency [7] was “inactive”, the Potency [9] was “inactive” and the Potency [2] was 49.8 µM (active). For the same molecule, the outcome [3] was “inactive”, the outcome [4] was “inactive” and the Potency [5] was 44.1 µM (active).

In the case of `CCOC(=O)C(C#N)=C(c1ccccc1)c1ccccc1`, the Potency [7] is reported as “inactive”, the Potency [8] is reported as “inactive” and the Potency [10] is reported as “inactive”. The Potency [11] was “inactive”, the Potency [2] was “inactive” and the outcome [3] was “inactive”. For the same molecule, the outcome [4] was “inactive” and the Potency [5] was 49.4 µM (active).

With `COc1cc(C)nc(-n2nc(C)cc2OC)n1` the Potency [7] was “inactive”, the Potency [8] was “inactive” and the Potency [9] was “inactive”. For the same molecule, the Potency [10] was “inactive” and the Potency [11] was “inactive”.

In the case of `COc1cc(C(=O)N2CCCCCCC2)cc(OC)c1OC`, the Potency [7] is reported as “inactive”, the Potency [8] is reported as “inactive” and the Potency [9] is reported as “inactive”. For the same molecule, the Potency [10] was “inactive” and the Potency [11] was “inactive”.

With `CN1CCc2cccc3c2[C@H]1Cc1ccc(O)c(O)c1-3` the Potency [7] was “inactive”, the Potency [9] was “inactive” and the Potency [10] was 6.68 µM (active). The Potency [11] was 7.5 µM (active).

With `CCCCCCCCCCCCCCC[C@H](O)[C@@H](N)CO` the activity change, negative = inhibition [7] was -27.1% [at 3.88 µM], the Potency [8] was 9.77 µM (active) and the Potency [10] was 4.73 µM (active). For the same molecule, the Potency [11] was 5.96 µM (active).

— PubChem BioAssay (NCATS)
